Data as given in PubChem BioAssay.
For some assays here: Potency and affinity values are given separately. Calls of active or inactive are those of the source. Unless noted, the rule behind the calls is not given here.

Key:
[1] = antimalarial activity against Dd2 strain (AID 2302;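 active = growth inhibition above 50% at the single 2 µM test dose, taken to imply half-maximal potency below 2 µM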;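 note: 0% = DMSO untreated growth and 100% = chloroquine plus artemisinin killed control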); settings: P. falciparum Dd2 in RBCs, LDH growth readout, 72 h; at 2 µM; stronger effect = higher value
[2] = human hepatoma cell viability loss – ATP luminescence, cytotoxicity control for P. falciparum antimalarial project, primary screen (AID 2303;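 active = inhibition above 50%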;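 note: 0% = DMSO wells and 100% = digitonin-killed cells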); settings: HepG2 viability, 24-48 h, at 10 µM, stronger effect = higher value
[3] = biological target: L-lactate dehydrogenase (Plasmodium falciparum (isolate CDC / Honduras)) (UniProt Q27743); experiment: PfLDH activity inhibition – cell lysate, 3D7 strain, counter-screen for P. falciparum growth inhibition project (AID 2304);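 note: 0% = vehicle and 100% = reference inhibitor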; settings: P. falciparum 3D7 crude extract, LDH APAD/NBT absorbance; at 2 µM; stronger effect = higher value
[4] = inhibition of 3D7 malaria parasite growth – strain 3D7 (AID 2306);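 note: 0% = DMSO wells and 100% = chloroquine plus artemisinin control wells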; settings: P. falciparum 3D7 erythrocytic growth, LDH absorbance, 72 h; at 2 µM; stronger effect = higher value
[5] = biological target: Calcium-dependent protein kinase 1 (Plasmodium falciparum (isolate 3D7)) (UniProt P62344); experiment: PfCDPK1 kinase inhibitors, biochemical, TCAMS library (AID 1159585; cut-off not given, nearly all actives have IC50 up to about 0.98 µM;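 note: inhibitors leave more ATP so luminescence rises with inhibition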); settings: recombinant PfCDPK1, Kinase-Glo ATP depletion luminescence
[6] = biological target: Plasmodium falciparum protein kinase 6 (PK6, PF3D7_1337100) (UniProt Q8IDW1); experiment: PfPK6 kinase inhibitors, biochemical, TCAMS library (AID 1159586); settings: recombinant PfPK6, Kinase-Glo ATP depletion luminescence
[7] = biological target: Protein kinase 7 (PK7), Plasmodium falciparum 3D7 (PF3D7_0213400) (UniProt Q7YTF7); experiment: inhibition of Plasmodium PK7 catalytic activity – biochemical, TCAMS antimalarial set, Kinase-Glo luminescence (AID 1159587); settings: recombinant PfPK7, Kinase-Glo ATP depletion luminescence
[8] = biological target: Calcium-dependent protein kinase 4 (Plasmodium falciparum (isolate 3D7)) (UniProt Q8IBS5); experiment: PfCDPK4 kinase inhibitors, biochemical, TCAMS library (AID 1159588; cut-off not given, nearly all actives have IC50 up to about 0.91 µM); settings: recombinant PfCDPK4, Kinase-Glo ATP depletion luminescence
Sequence of Calcium-dependent protein kinase 4 (Plasmodium falciparum (isolate 3D7)) (Q8IBS5 whole entry, looked up): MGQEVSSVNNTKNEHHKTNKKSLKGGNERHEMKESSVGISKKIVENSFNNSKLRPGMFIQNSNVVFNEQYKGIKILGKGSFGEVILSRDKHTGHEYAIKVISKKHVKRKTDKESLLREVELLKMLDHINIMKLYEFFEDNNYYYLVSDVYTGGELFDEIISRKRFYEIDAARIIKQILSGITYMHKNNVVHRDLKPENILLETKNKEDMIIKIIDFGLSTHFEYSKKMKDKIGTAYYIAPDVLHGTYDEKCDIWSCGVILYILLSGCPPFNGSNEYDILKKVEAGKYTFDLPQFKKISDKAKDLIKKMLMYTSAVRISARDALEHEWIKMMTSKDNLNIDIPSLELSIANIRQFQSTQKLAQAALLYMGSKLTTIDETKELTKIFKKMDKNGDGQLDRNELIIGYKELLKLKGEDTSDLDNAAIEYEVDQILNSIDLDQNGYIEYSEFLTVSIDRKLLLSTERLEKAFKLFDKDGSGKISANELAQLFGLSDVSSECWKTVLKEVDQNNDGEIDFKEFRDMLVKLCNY

Sequence of Protein kinase 7 (PK7), Plasmodium falciparum 3D7 (PF3D7_0213400) (Q7YTF7 1-343): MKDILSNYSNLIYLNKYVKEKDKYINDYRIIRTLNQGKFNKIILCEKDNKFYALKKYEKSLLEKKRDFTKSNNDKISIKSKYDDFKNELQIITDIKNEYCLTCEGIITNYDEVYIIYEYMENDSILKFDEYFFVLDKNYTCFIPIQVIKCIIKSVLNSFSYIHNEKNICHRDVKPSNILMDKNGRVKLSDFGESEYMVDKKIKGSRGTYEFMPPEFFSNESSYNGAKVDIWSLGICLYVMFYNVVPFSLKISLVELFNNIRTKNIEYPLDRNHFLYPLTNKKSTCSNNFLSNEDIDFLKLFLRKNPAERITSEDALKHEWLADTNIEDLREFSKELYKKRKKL
Sequence of L-lactate dehydrogenase (Plasmodium falciparum (isolate CDC / Honduras)) (Q27743 whole entry, looked up): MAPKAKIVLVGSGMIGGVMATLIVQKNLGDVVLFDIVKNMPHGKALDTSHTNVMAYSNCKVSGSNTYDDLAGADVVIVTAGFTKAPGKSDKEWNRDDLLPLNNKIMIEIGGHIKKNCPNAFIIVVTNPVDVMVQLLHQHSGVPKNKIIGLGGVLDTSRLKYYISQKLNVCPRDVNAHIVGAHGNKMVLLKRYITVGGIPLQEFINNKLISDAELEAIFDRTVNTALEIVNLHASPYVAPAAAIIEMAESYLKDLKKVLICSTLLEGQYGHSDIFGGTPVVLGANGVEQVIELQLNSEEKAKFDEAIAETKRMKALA
Sequence of Calcium-dependent protein kinase 1 (Plasmodium falciparum (isolate 3D7)) (P62344 whole entry, looked up): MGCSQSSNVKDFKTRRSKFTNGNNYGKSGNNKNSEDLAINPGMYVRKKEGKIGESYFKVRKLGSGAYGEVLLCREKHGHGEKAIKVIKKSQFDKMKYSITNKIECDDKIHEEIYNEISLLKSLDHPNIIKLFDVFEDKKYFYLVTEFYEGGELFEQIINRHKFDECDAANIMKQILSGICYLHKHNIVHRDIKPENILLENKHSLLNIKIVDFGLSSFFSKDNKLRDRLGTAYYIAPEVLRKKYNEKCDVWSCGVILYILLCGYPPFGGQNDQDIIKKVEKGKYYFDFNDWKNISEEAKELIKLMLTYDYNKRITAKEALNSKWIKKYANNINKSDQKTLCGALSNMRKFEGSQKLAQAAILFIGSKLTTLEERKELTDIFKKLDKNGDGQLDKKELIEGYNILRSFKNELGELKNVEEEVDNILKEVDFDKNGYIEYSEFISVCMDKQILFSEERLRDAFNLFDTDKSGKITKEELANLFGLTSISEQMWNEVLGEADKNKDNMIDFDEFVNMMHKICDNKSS
Sequence of Plasmodium falciparum protein kinase 6 (PK6, PF3D7_1337100) (Q8IDW1 1-305): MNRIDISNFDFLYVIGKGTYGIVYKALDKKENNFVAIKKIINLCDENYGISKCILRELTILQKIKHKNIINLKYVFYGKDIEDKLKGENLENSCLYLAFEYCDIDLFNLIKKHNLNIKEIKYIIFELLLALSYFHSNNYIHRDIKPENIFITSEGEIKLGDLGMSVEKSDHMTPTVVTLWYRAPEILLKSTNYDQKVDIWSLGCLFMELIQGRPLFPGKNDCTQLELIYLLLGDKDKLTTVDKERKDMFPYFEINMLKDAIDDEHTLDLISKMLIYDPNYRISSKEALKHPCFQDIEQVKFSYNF

Cc1cc2nc(-c3ccc(C(=O)NC4CCN(Cc5ccccc5)CC4)cc3)[nH]c2cc1C
active: growth inhibition [1] 99% | growth inhibition [4] 93%
inactive: inhibition [2] -6% | inhibition [3] -5% | outcome [5] | outcome [6] | outcome [7] | outcome [8]

COc1ccc(Nc2nccc(-c3ccc4c(-c5ccsc5)cnc(N)c4c3)n2)cc1
inactive: inhibition [2] 38% | inhibition [3] -1% | outcome [5] | outcome [6] | outcome [7] | outcome [8]
active: growth inhibition [1] 98% | growth inhibition [4] 101%

CN(C)CCN(C)Cc1ccc(-c2ccc(NC(=O)c3ccc(Cl)cc3)cc2)cc1
inactive: growth inhibition [1] 19% | inhibition [3] -2% | outcome [5] | outcome [6] | outcome [7] | outcome [8]
active: inhibition [2] 51% | growth inhibition [4] 91%

Cc1cc(N2CCCCC2)nc2ccc(NC(=O)c3cncc(Br)c3)cc12
inactive: inhibition [2] -3% | inhibition [3] 0% | outcome [5] | outcome [6] | outcome [7] | outcome [8]
active: growth inhibition [1] 86% | growth inhibition [4] 101%

O=[N+]([O-])c1cccc(CNCC2CCN(Cc3ccc4ccccc4c3)CC2)c1
active: growth inhibition [4] 100%
inactive: growth inhibition [1] 42% | inhibition [2] 18% | inhibition [3] 4% | outcome [5] | outcome [6] | outcome [7] | outcome [8]

CCOc1ccc2c(NN=Cc3c4ccccc4cc4ccccc34)cc(C)nc2c1
active: growth inhibition [1] 94% | growth inhibition [4] 90%
inactive: inhibition [2] -4% | inhibition [3] 0% | outcome [5] | outcome [6] | outcome [7] | outcome [8]

O=C(N[C@@H](Cc1ccccc1)C(=O)NCc1cccc2ccccc12)c1ccc(O)c(-c2ccc(Cl)c(Cl)c2)c1
inactive: inhibition [2] -6% | inhibition [3] 4% | outcome [5] | outcome [6] | outcome [7] | outcome [8]
active: growth inhibition [1] 97% | growth inhibition [4] 101%

CC12CCC(C(=O)N(CC(O)Cn3c4ccc(Cl)cc4c4cc(Cl)ccc43)C1=O)C2(C)C (stereo not given)
inactive: inhibition [2] -1% | inhibition [3] -5% | outcome [5] | outcome [6] | outcome [7] | outcome [8]
active: growth inhibition [1] 99% | growth inhibition [4] 100%

COc1ccccc1C1CCN(C2CCC(NC(=O)c3cc4cc(C(C)C)ccc4[nH]3)CC2)CC1 (stereo not given)
inactive: inhibition [3] -4% | outcome [5] | outcome [6] | outcome [7] | outcome [8]
active: growth inhibition [1] 98% | inhibition [2] 100% | growth inhibition [4] 101%

O=C(NCCc1ccccc1)[C@H](Cc1ccccc1)Nc1ccnc(NCC2CCCCC2)n1
active: growth inhibition [1] 53% | growth inhibition [4] 86%
inactive: inhibition [2] 11% | inhibition [3] 2% | outcome [5] | outcome [6] | outcome [7] | outcome [8]

COc1ccc(CN2CCCC(N3CC4(OC3=O)c3ccccc3-c3ccccc34)C2)c(O)c1 (stereo not given)
inactive: growth inhibition [1] 34% | inhibition [2] 14% | inhibition [3] 7% | outcome [5] | outcome [6] | outcome [7] | outcome [8]
active: growth inhibition [4] 92%

O=C(Nc1ccc2oc(-c3ccc(Br)cc3)nc2c1)c1ccc([N+](=O)[O-])o1
inactive: growth inhibition [1] 21% | inhibition [2] 9% | inhibition [3] 2% | outcome [5] | outcome [6] | outcome [7] | outcome [8]
active: growth inhibition [4] 92%

COC(=O)c1cccc(CNCc2cccc(-c3ccc(-c4nc5ccc(C(F)(F)F)cc5[nH]4)cc3)c2)c1
inactive: inhibition [2] 13% | inhibition [3] 3% | outcome [5] | outcome [6] | outcome [7] | outcome [8]
active: growth inhibition [1] 83% | growth inhibition [4] 102%

Cc1ccc(NC(=O)Nc2ccc(Br)cc2)cc1OCCN(C)C
inactive: growth inhibition [1] 15% | inhibition [2] 13% | inhibition [3] -1% | outcome [5] | outcome [6] | outcome [7] | outcome [8]
active: growth inhibition [4] 84%

CCC(C)NCc1c(O)ccc2c(CNC(C)CC)c(O)ccc12 (stereo not given)
inactive: growth inhibition [1] 31% | inhibition [2] 14% | inhibition [3] 2% | outcome [5] | outcome [6] | outcome [7] | outcome [8]
active: growth inhibition [4] 100%

Cc1ccccc1C1CCN(C2CCC(NC(=O)/C=C/c3cccc(Cl)c3Cl)CC2)CC1 (stereo not given)
active: inhibition [2] 74% | growth inhibition [4] 94%
inactive: growth inhibition [1] 23% | inhibition [3] 2% | outcome [5] | outcome [6] | outcome [7] | outcome [8]

Oc1ccc(CCNc2nc(NCCCOc3cccc(-c4ccccc4)c3)nc(N3CCNCC3)n2)cc1
inactive: growth inhibition [1] 14% | inhibition [2] 40% | inhibition [3] -2% | outcome [5] | outcome [6] | outcome [7] | outcome [8]
active: growth inhibition [4] 89%

CN(/N=C/c1ccc(Cl)cc1)c1nc(NCCc2ccc(O)cc2)nc(N2CCNCC2)n1
active: growth inhibition [1] 97% | growth inhibition [4] 101%
inactive: inhibition [2] 10% | inhibition [3] 4% | outcome [5] | outcome [6] | outcome [7] | outcome [8]

Cc1cc(C(=O)NC2CCN(Cc3ccccc3)CC2)ccc1-c1nc2cc(Cl)c(Cl)cc2[nH]1
inactive: growth inhibition [1] 32% | inhibition [2] 7% | inhibition [3] 0% | outcome [5] | outcome [6] | outcome [7] | outcome [8]
active: growth inhibition [4] 96%

Cc1ccc(NC(=O)c2cccc(CN3CCCN(Cc4cccc(O)c4)CC3)c2)cc1C
inactive: growth inhibition [1] 31% | inhibition [2] 19% | inhibition [3] 1% | outcome [5] | outcome [6] | outcome [7] | outcome [8]
active: growth inhibition [4] 95%

CC(=O)c1ccc2c(c1)CCN(CCC1CCC(NC(=O)c3cc4ccccc4[nH]3)CC1)CC2 (stereo not given)
active: inhibition [2] 64% | growth inhibition [4] 86%
inactive: growth inhibition [1] 47% | inhibition [3] 2% | outcome [5] | outcome [6] | outcome [7] | outcome [8]

CNCCNCc1cccc(-c2cccc(-c3nc4c(C)cccc4[nH]3)c2)c1
active: growth inhibition [4] 98%
inactive: growth inhibition [1] 9% | inhibition [2] 6% | inhibition [3] 1% | outcome [5] | outcome [6] | outcome [7] | outcome [8]

Cc1cc(-c2cc3nc4c(c(=O)n3[nH]2)CCCC4)c(C)o1
active: growth inhibition [1] 82% | growth inhibition [4] 94%
inactive: inhibition [2] 4% | inhibition [3] -4% | outcome [5] | outcome [6] | outcome [7] | outcome [8]

CC(C)c1ccc(C=CC(=O)N2CCC(CCN3CCC(c4c[nH]c5ccccc45)CC3)CC2)cc1
active: inhibition [2] 85% | growth inhibition [4] 93%
inactive: growth inhibition [1] 11% | inhibition [3] 4% | outcome [5] | outcome [6] | outcome [7] | outcome [8]

CS(=O)(=O)c1ccc(OCCCN(Cc2ccccc2C(F)(F)F)c2ccc(C#N)c(C(F)(F)F)c2)cc1
inactive: inhibition [2] 4% | inhibition [3] -5% | outcome [5] | outcome [6] | outcome [7] | outcome [8]
active: growth inhibition [1] 76% | growth inhibition [4] 94%

COc1ccccc1/C=C/C(=O)N(C)C1CCN(CCCCCNC(=O)/C=C/c2ccc(Cl)c(Cl)c2)CC1
inactive: inhibition [3] -3% | outcome [5] | outcome [6] | outcome [7] | outcome [8]
active: growth inhibition [1] 63% | inhibition [2] 71% | growth inhibition [4] 83%

CC(C)N1CCC(N(Cc2ccc(-c3ccc(C(F)(F)F)cc3)cc2)C(=O)Cn2c(SCc3cccc(F)c3F)nc(=O)c3ccccc32)CC1
active: growth inhibition [1] 75% | inhibition [2] 74% | growth inhibition [4] 91%
inactive: inhibition [3] -4% | outcome [5] | outcome [6] | outcome [7] | outcome [8]

COc1ccc(C2CC(=O)C3=C(C2)NC(C)=C(C(=O)OC(C)C)C3c2cccc(O)c2)cc1OC (stereo not given)
inactive: inhibition [2] -2% | inhibition [3] -4% | outcome [5] | outcome [6] | outcome [7] | outcome [8]
active: growth inhibition [1] 85% | growth inhibition [4] 100%

O=C(Nc1ccccc1)N(Cc1ccccc1-c1cccc(CNC2CCCC2)c1)C1CCN(Cc2ccccc2)CC1
inactive: inhibition [2] 36% | inhibition [3] 3% | outcome [5] | outcome [6] | outcome [7] | outcome [8]
active: growth inhibition [1] 84% | growth inhibition [4] 100%

COC(=O)c1cc(OC)c(OC)cc1NC(=O)NC12CC3CC(CC(C3)C1)C2
inactive: growth inhibition [1] 3% | inhibition [2] 6% | inhibition [3] 6% | outcome [5] | outcome [6] | outcome [7] | outcome [8]
active: growth inhibition [4] 94%

C=CCN1CCC(N(Cc2cccc(Oc3ccccc3)c2)C(=O)C(c2ccccc2)c2ccccc2)CC1
inactive: inhibition [2] 7% | inhibition [3] -5% | outcome [5] | outcome [6] | outcome [7] | outcome [8]
active: growth inhibition [1] 79% | growth inhibition [4] 87%

O=C(c1ccc(F)cc1)N1CCOC(CCN2CCC(c3ccccc3)CC2)(c2ccc(Cl)c(Cl)c2)C1 (stereo not given)
active: growth inhibition [1] 84% | growth inhibition [4] 88%
inactive: inhibition [2] 29% | inhibition [3] -6% | outcome [5] | outcome [6] | outcome [7] | outcome [8]

O=C(NCCCCN1CCC(O)(c2ccc3c(c2)OCO3)CC1)c1ccc(NC(=O)c2ccc(Cl)cc2)cc1
inactive: growth inhibition [1] 6% | inhibition [2] 15% | inhibition [3] -1% | outcome [5] | outcome [6] | outcome [7] | outcome [8]
active: growth inhibition [4] 86%

O=C(NCCCCCN1CCC(c2c[nH]c3ccccc23)CC1)Nc1ccc(Cl)cc1Cl
active: inhibition [2] 71% | growth inhibition [4] 99%
inactive: growth inhibition [1] 15% | inhibition [3] -2% | outcome [5] | outcome [6] | outcome [7] | outcome [8]

O=C(NCc1ccccn1)C(c1cc2ccccc2o1)N1CCN(C(c2ccccc2)c2ccccc2)CC1 (stereo not given)
inactive: inhibition [2] 17% | inhibition [3] 0% | outcome [5] | outcome [6] | outcome [7] | outcome [8]
active: growth inhibition [1] 68% | growth inhibition [4] 95%

COc1ccc(CCNCCCCCCNCCc2cccc([N+](=O)[O-])c2)cc1OC
active: growth inhibition [4] 93%
inactive: growth inhibition [1] -3% | inhibition [2] 13% | inhibition [3] -6% | outcome [5] | outcome [6] | outcome [7] | outcome [8]

CC1=C(C(=O)OCCOCc2ccccc2)C(c2ccccc2C(F)(F)F)C(C(=O)OCCOCc2ccccc2)=C(C)N1
active: growth inhibition [1] 87% | growth inhibition [4] 89%
inactive: inhibition [2] -7% | inhibition [3] 3% | outcome [5] | outcome [6] | outcome [7] | outcome [8]

Nc1nc(Nc2ccc(Cl)cc2)nc2ccccc12
inactive: growth inhibition [1] 21% | inhibition [2] 6% | inhibition [3] -2% | outcome [5] | outcome [6] | outcome [7] | outcome [8]
active: growth inhibition [4] 101%

O=C(Nc1ccc(Cl)cc1F)NC1CCN(CCCCCNC(=O)[C@@H]2C[C@H]2c2ccc(Cl)c(Cl)c2)CC1
active: growth inhibition [4] 101%
inactive: growth inhibition [1] 27% | inhibition [2] 46% | inhibition [3] -5% | outcome [5] | outcome [6] | outcome [7] | outcome [8]

CCOc1c(CNCCCCCCNCc2ccc3ccccc3c2OCC)ccc2ccccc12
active: growth inhibition [1] 78% | inhibition [2] 100% | growth inhibition [4] 99%
inactive: inhibition [3] 6% | outcome [5] | outcome [6] | outcome [7] | outcome [8]
